Source: PubChem
Compounds with a hit are over-represented: about 5.6% of the library has one in this group of screens.
Cardio protect – modulators protecting cardiomyocytes from myocardial damage | H9c2 cardiomyocytes, H2O2 injury protection, ATPLite, 2 h | protection from H2O2 cell death, % at 20 µM | 360,000 tested, 0.63% active;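 active = compounds giving at least 50% protection of heart cells from peroxide-induced death in the single-dose screen, raw or plate-pattern-corrected value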;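 also: 0% = DMSO wells with peroxide and 100% = DMSO wells without peroxide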
M18AAP inhibitor – blocks P. falciparum M18 aspartyl aminopeptidase; recombinant PfM18AAP, H-Glu-NHMec fluorogenic cleavage; AID 1822; inhibition, % at 7.35 µM; 290,000 tested, 1.2% active;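 active = inhibition above the campaign mean inhibition over all tested compounds plus 3 SD, cut at about 28% in these data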;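 also: 0% = plate median of test compound wells and 100% = 2 mM ZnCl2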
ALR inh – human ALR oxidase inhibition via reduced H2O2; P55789; purified ALR, DTT oxidation, H2O2 HRP-luminol luminescence; inhibition, % (test concentration not listed); 290,000 tested, 3.8% active; AID 485317;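 active = mean replicate inhibition above about 79%, with every replicate also reaching it, limit read from the data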
Target sequence (P55789 whole entry, looked up): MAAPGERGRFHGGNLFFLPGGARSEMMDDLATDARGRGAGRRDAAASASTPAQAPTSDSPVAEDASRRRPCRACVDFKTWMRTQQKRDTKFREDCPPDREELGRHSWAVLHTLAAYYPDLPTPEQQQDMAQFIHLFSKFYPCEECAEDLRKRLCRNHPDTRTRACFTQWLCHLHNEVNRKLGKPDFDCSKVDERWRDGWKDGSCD
PfGluPho inh – PfG6PD (Plasmodium falciparum) enzyme inhibition; PfGluPho enzyme, NADPH resazurin-diaphorase fluorescence; inhibition, % at 20 µM; 350,000 tested, 0.78% active;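 active = inhibition reaching at least a set limit at 20 µM in the primary screen, cut at about 59% in these data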;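 also: 0% = DMSO wells with substrate and 100% = DMSO wells lacking glucose-6-phosphate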
PHOSPHO1 block – PHOSPHO1 (human) inhibition; recombinant PHOSPHO1, absorbance phosphatase assay; 290,000 tested, 1.1% active; Q8TCT1; inhibition, % at 13.3 µM; in the data active = inhibition above about 60%
Target sequence (Q8TCT1 whole entry, looked up): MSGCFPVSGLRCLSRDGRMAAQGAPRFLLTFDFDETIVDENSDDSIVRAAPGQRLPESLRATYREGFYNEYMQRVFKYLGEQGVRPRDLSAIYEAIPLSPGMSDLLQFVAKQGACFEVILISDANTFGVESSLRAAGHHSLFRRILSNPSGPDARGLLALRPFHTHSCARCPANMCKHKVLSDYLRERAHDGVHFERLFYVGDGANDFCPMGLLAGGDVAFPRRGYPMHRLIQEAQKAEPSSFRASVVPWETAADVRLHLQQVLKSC
Starred values were filed as active, the others as inactive.

How did NNc1ccc(Cl)c(C(=O)O)c1 do in these assays?
Cardio protect: -5; M18AAP inhibitor: 6; ALR inh: 9; PfGluPho inh: 10; PHOSPHO1 block: 88*

What do the screens show for `O=C(COc1ccc2c(c1)OCO2)Nc1nccs1`?
Cardio protect: -16; M18AAP inhibitor: 2; PfGluPho inh: 0; PHOSPHO1 block: 22

What do the screens show for `O=C(NNC(=O)C1CCN(C(=O)Nc2ccccc2)CC1)c1ccc([N+](=O)[O-])cc1`?
Cardio protect: -4; ALR inh: -3; PfGluPho inh: -13

What do the screens show for `O=C(NCCN1CCN(c2cccc(Cl)c2)CC1)c1ccc(CSc2nc3ccncc3[nH]2)cc1`?
Cardio protect: 3; M18AAP inhibitor: -5; ALR inh: 2; PfGluPho inh: 4; PHOSPHO1 block: -12

How did CC(=NNS(=O)(=O)c1cccc([N+](=O)[O-])c1)c1ccc(-n2ccnc2)cc1 do in these assays?
Cardio protect: 1; ALR inh: 11; PfGluPho inh: 4

What do the screens show for `O=C(O)c1ccc(N2CCOCC2)c(N2C(=O)C3C4C=CC(C4)C3C2=O)c1` (stereo unspecified)?
Cardio protect: 1; M18AAP inhibitor: -5; ALR inh: -5; PfGluPho inh: 8; PHOSPHO1 block: 62*

How did COc1ccccc1-c1cn(-c2ccccc2)c(=S)[nH]1 do in these assays?
Cardio protect: -2; M18AAP inhibitor: 13; PfGluPho inh: 37; PHOSPHO1 block: 23

What do the screens show for `Cc1nn(C)c(Nc2ccc(Br)cc2)c1Br`?
Cardio protect: -22; M18AAP inhibitor: 6; ALR inh: 93*; PfGluPho inh: 12; PHOSPHO1 block: 53

How did CCCn1c(SCC(=O)c2ccc3c(c2)NC(=O)CO3)nc2ccccc21 do in these assays?
Cardio protect: -21; M18AAP inhibitor: 7; ALR inh: 99*; PfGluPho inh: -6; PHOSPHO1 block: -16

What do the screens show for `O=C1CCCC2=C1Sc1ccc(Cl)cc1N2`?
Cardio protect: -4; M18AAP inhibitor: 30*; PfGluPho inh: 40; PHOSPHO1 block: -12

Results for COC(=O)c1cn(C(=O)c2cc(C)cc(C)c2)c2ccccc12 ?
Cardio protect: -3; M18AAP inhibitor: -6; ALR inh: 1; PfGluPho inh: -1; PHOSPHO1 block: 29

What do the screens show for `COC(=O)C1=C(C)Nc2ccc(C)cc2S1`?
Cardio protect: -10; M18AAP inhibitor: -5; ALR inh: 98*; PfGluPho inh: 40; PHOSPHO1 block: 38

Results for Cc1ccc(O)c(C2=NCCNC(C(F)(F)C(F)F)=C2)c1 ?
Cardio protect: -4; M18AAP inhibitor: -5; ALR inh: 99*; PfGluPho inh: -9; PHOSPHO1 block: -2

How did COc1cc(-c2nc3ccccn3c2/N=C/c2cccc(F)c2)ccc1O do in these assays?
Cardio protect: -1; M18AAP inhibitor: 6; ALR inh: 78*; PfGluPho inh: 13; PHOSPHO1 block: -28

What do the screens show for `c1ccc2c(c1)OCC(c1nnc3sc(-c4cnccn4)nn13)O2` (stereo unspecified)?
Cardio protect: -1; M18AAP inhibitor: -14; ALR inh: -24; PfGluPho inh: 36; PHOSPHO1 block: 58

Results for N#CC(C#N)=C(N)/C(C#N)=C/c1cc(O)c(O)c(O)c1 ?
Cardio protect: 1; ALR inh: 96*; PfGluPho inh: 7

How did CCCc1cc(=O)oc2cc(OCC(=O)NCCc3c[nH]c4ccccc34)ccc12 do in these assays?
Cardio protect: 0; M18AAP inhibitor: 1; ALR inh: -3; PfGluPho inh: -26; PHOSPHO1 block: 29

What do the screens show for `CCCc1[nH]nc2c1C(c1ccc(OC(=O)N3CCOCC3)cc1)C(C#N)=C(N)O2` (stereo unspecified)?
Cardio protect: 8; M18AAP inhibitor: 6; ALR inh: 26; PfGluPho inh: 4; PHOSPHO1 block: 63*

What do the screens show for `COC(CN(C(=O)CCl)C(C(=O)NC1CCCCC1)c1ccccc1C)OC` (stereo unspecified)?
Cardio protect: -8; M18AAP inhibitor: -1; ALR inh: 77*; PfGluPho inh: 28; PHOSPHO1 block: -12

Results for Nc1cc(=O)[nH]c(SCC(=O)Nc2ccc(Br)cc2)n1 ?
Cardio protect: 0; M18AAP inhibitor: 3; ALR inh: 98*; PfGluPho inh: -7; PHOSPHO1 block: 17

What do the screens show for `COc1ccccc1-c1nnc2n1N=C(C)CS2`?
Cardio protect: 0; M18AAP inhibitor: 2; ALR inh: -5; PfGluPho inh: 8; PHOSPHO1 block: 74*

What do the screens show for `S=c1[nH]nc(-c2ccccn2)n1/N=C/c1ccccc1`?
Cardio protect: 3; M18AAP inhibitor: 6; ALR inh: 14; PfGluPho inh: 21; PHOSPHO1 block: 42

Results for Cc1nnc(SCc2cnc(-c3ccc(C(C)C)cc3)s2)n1C ?
Cardio protect: -15; M18AAP inhibitor: 1; ALR inh: 98*; PfGluPho inh: -9; PHOSPHO1 block: 9

How did O=C1NN(c2cccc(Br)c2)C(=O)/C1=C\c1ccc(N2CCOCC2)cc1 do in these assays?
Cardio protect: -5; M18AAP inhibitor: -4; ALR inh: -7; PfGluPho inh: -2; PHOSPHO1 block: 22

Results for CCOc1ccc(N(C)C(=O)CCc2nnc3ccc(N4CCCCC4)nn23)cc1 ?
Cardio protect: 0; M18AAP inhibitor: 0; ALR inh: -2; PfGluPho inh: -10; PHOSPHO1 block: 38

What do the screens show for `Cc1ccc(-c2nc(CS(=O)CC(=O)NCCCN3CC(C)CC(C)C3)c(C)o2)cc1` (stereo unspecified)?
Cardio protect: 1; M18AAP inhibitor: 3; ALR inh: 99*; PfGluPho inh: -10; PHOSPHO1 block: 7

Results for COc1ccc([N+](=O)[O-])cc1-c1[nH]c(-c2ccc(C(=O)O)cc2)nc1-c1ccccc1 ?
Cardio protect: 2; M18AAP inhibitor: -1; ALR inh: 98*; PfGluPho inh: 2; PHOSPHO1 block: 44

How did N#Cc1c(N)sc(=S)c2c1CCN(Cc1ccccc1)C2 do in these assays?
PHOSPHO1 block: 47

What do the screens show for `CC1Cc2ccccc2N1CC(=O)Nc1ccc(S(=O)(=O)N(C)C)cc1` (stereo unspecified)?
Cardio protect: -1; M18AAP inhibitor: -1; ALR inh: -4; PfGluPho inh: -2; PHOSPHO1 block: -12

What do the screens show for `O=C(CSc1ncccn1)Nc1cccc2ccccc12`?
Cardio protect: 0; M18AAP inhibitor: -4; ALR inh: -1; PfGluPho inh: -18; PHOSPHO1 block: 6

What do the screens show for `COc1ccccc1C(=O)NCCC(=O)NCCOc1ccccc1`?
Cardio protect: -5; M18AAP inhibitor: -8; ALR inh: 5; PfGluPho inh: 2; PHOSPHO1 block: -58

What do the screens show for `COc1ccc(Cl)cc1NC(=O)CSc1nnc(Cc2ccc(C)cc2)c(=O)[nH]1`?
Cardio protect: -14; ALR inh: 6; PfGluPho inh: -23
